# Measurements from the supplement of paper PMC9950053.
# Where a name gives a salt, the structure may show the parent alone.
# Key:
# Details in all cases: 10 µM; exposure time: 3 h pre-incubation + 3 h imaging
# [1] = tested on: Danio rerio larvae (5 dpf); assay: combined upward orientation toward moving lines (periods 7-14) minus DMSO control (percentage points); higher = more orientation with moving lines than DMSO larvae
# In short: (§1)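 Wild-type 5 dpf zebrafish larvae were exposed to compounds at 10 µM final for 3 h before and 3 h during imaging at 28.5 °C. Larvae were imaged every 6 s and tracked by Z-LaP Tracker. Detections below 0.5 probability and larvae moving under 1% of the time were excluded. Each behavioural measure is the group mean (n = 48) minus the DMSO control mean (n = 844), in percentage points.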
# [2] = tested on: Danio rerio larvae (5 dpf); assay: combined optomotor response (time in upper well half, down vs up moving lines, periods 7-14) minus DMSO control (percentage points); higher = stronger optomotor response than DMSO larvae
# [3] = tested on: Danio rerio larvae (5 dpf); assay: startle (activity period 16 minus period 15, 20-s interval sound) minus DMSO control (percentage points); higher = stronger startle response than DMSO larvae
# In short: as §1
# [4] = tested on: Danio rerio larvae (5 dpf); assay: excitability (activity period 17 minus period 16, 1-s interval sound) minus DMSO control (percentage points); higher = more acoustic excitability than DMSO larvae
# In short: as §1
# [5] = tested on: Danio rerio larvae (5 dpf); assay: 1-h baseline activity (% time moving, periods 1-6) minus DMSO control (percentage points); higher = more locomotor activity than DMSO larvae
# In short: as §1
# [6] = tested on: Danio rerio larvae (5 dpf); assay: habituation (activity change first vs second 5 min of 1-s interval sound, period 17) minus DMSO control (percentage points); higher = larger habituation measure than DMSO larvae
# In short: as §1
smiles,measurement,setting,value
Cc1nnc(C(C)C)n1C1C[C@H]2CC[C@@H](C1)N2CC[C@H](NC(=O)C1CCC(F)(F)CC1)c1ccccc1 (stereo in doubt) [Maraviroc],combined upward orientation toward moving lines,[1],-1.2
same,combined optomotor response,[2],0.791
CN1CCN(CCCN2c3ccccc3Sc3ccc(Cl)cc32)CC1 [Prochlorperazine dimaleate],startle,[3],-8.12
same,excitability,[4],27.2
same,combined optomotor response,[2],6.24
Nc1ncn([C@@H]2O[C@H](CO)[C@@H](O)[C@H]2O)c(=O)n1 [5-Azacytidine],1-h baseline activity,[5],2.7
same,combined upward orientation toward moving lines,[1],2.4
same,combined optomotor response,[2],3.71
C#C[C@]1(O)CC[C@H]2[C@@H]3CCC4=CC(=O)CC[C@@H]4[C@H]3CC[C@@]21CC [Levonorgestrel],combined upward orientation toward moving lines,[1],5.76
same,combined optomotor response,[2],6.62
COc1c(C)c2c(c(O)c1C/C=C(\C)CCC(=O)O)C(=O)OC2 [Mycophenolic acid],1-h baseline activity,[5],1.89
same,combined upward orientation toward moving lines,[1],-0.977
same,combined optomotor response,[2],7.6
O=C(O)CCCc1ccccc1 [Sodium 4-Phenylbutyrate],excitability,[4],2.71
same,combined upward orientation toward moving lines,[1],-3.45
same,habituation,[6],-2.16
same,combined optomotor response,[2],4.62
Cn1cnc([N+](=O)[O-])c1Sc1ncnc2[nH]cnc12 [Azathioprine],1-h baseline activity,[5],7.62
same,combined optomotor response,[2],2.29
Cn1nnc2c(C(N)=O)ncn2c1=O [Temozolomide],habituation,[6],4.81
same,combined optomotor response,[2],5.41
NC(=O)c1ncn([C@@H]2O[C@H](CO)[C@@H](O)[C@H]2O)n1 [Ribavirin],excitability,[4],3.28
same,combined optomotor response,[2],5.43
Nc1ncn([C@H]2C[C@H](O)[C@@H](CO)O2)c(=O)n1 [Decitabine],combined optomotor response,[2],3.77
CN/C(=N\CCSCc1nc[nH]c1C)NC#N [Cimetidine],excitability,[4],-2.33
same,combined optomotor response,[2],0.13
O=C1CCc2cc(OCCCCc3nnnn3C3CCCCC3)ccc2N1 [Cilostazol],1-h baseline activity,[5],10
same,combined optomotor response,[2],5.41
COCCCOc1cc(C[C@@H](C[C@H](N)[C@@H](O)C[C@H](C(=O)NCC(C)(C)C(N)=O)C(C)C)C(C)C)ccc1OC [Aliskiren hemifumarate],excitability,[4],12.7
same,combined optomotor response,[2],1.73
CC(C)(C)NC(=O)[C@@H]1C[C@@H]2CCCC[C@@H]2CN1C[C@@H](O)[C@H](Cc1ccccc1)NC(=O)[C@H](CC(N)=O)NC(=O)c1ccc2ccccc2n1 [Saquinavir mesylate],habituation,[6],-0.527
same,combined optomotor response,[2],-2.96
Cc1cccc(C)c1OCC(C)N (centres undefined) [Mexiletine hydrochloride],1-h baseline activity,[5],3.37
same,combined optomotor response,[2],2.6
CCN(Cc1ccncc1)C(=O)C(CO)c1ccccc1 (centres undefined) [Tropicamide],excitability,[4],-2.02
same,combined optomotor response,[2],0.19
CC1CNc2c(cccc2S(=O)(=O)N[C@@H](CCCNC(=N)N)C(=O)N2CC[C@@H](C)C[C@@H]2C(=O)O)C1 (some centres undefined) [Argatroban],excitability,[4],0.775
same,combined optomotor response,[2],3.86
CC(C)[C@H]1CC[C@H](C(=O)N[C@H](Cc2ccccc2)C(=O)O)CC1 [Nateglinide],1-h baseline activity,[5],3.52
same,combined optomotor response,[2],3.95
CN(C)CCC[C@@]1(c2ccc(F)cc2)OCc2cc(C#N)ccc21 [Escitalopram oxalate],1-h baseline activity,[5],-24.4
same,combined optomotor response,[2],-0.7
C[C@H]1C[C@@H]2[C@H]([C@@H](O)C[C@@]3(C)[C@H]2CC[C@]3(O)C(=O)CO)[C@@]2(C)C=CC(=O)C=C12 [Methylprednisolone],excitability,[4],1.52
same,combined optomotor response,[2],8.85
C[C@]12CCC(=O)C=C1CC[C@@H]1[C@@H]2[C@@H](O)C[C@@]2(C)[C@H]1CC[C@]2(O)C(=O)CO [Hydrocortisone],habituation,[6],4.44
same,combined optomotor response,[2],4.58
CC(C)(C(=O)c1cccnc1)c1cccnc1 [Metyrapone],excitability,[4],15.8
same,combined optomotor response,[2],-5.86
CCCN(CCc1cccs1)[C@H]1CCc2c(O)cccc2C1 [Rotigotine hydrochloride],1-h baseline activity,[5],-27
same,combined optomotor response,[2],-12.7
CCOc1ccccc1OCCN[C@H](C)Cc1ccc(OC)c(S(N)(=O)=O)c1 [Tamsulosin hydrochloride],1-h baseline activity,[5],3.66
same,habituation,[6],1.59
same,combined optomotor response,[2],4.93
CC1(C)O[C@@H]2[C@@H](CO[C@@]3(COS(N)(=O)=O)OC(C)(C)O[C@@H]23)O1 [Topiramate],1-h baseline activity,[5],9.54
same,excitability,[4],2
same,combined optomotor response,[2],-3.96
CN(CCOc1ccc(NS(C)(=O)=O)cc1)CCc1ccc(NS(C)(=O)=O)cc1 [Dofetilide],habituation,[6],5.62
C[C@@H](O[C@H]1OCCN(Cc2n[nH]c(=O)[nH]2)[C@H]1c1ccc(F)cc1)c1cc(C(F)(F)F)cc(C(F)(F)F)c1 [Aprepitant],1-h baseline activity,[5],-8.77
same,combined optomotor response,[2],4.63
Cc1nc(-c2ccc(OCC(C)C)c(C#N)c2)sc1C(=O)O [Febuxostat],excitability,[4],-0.805
same,habituation,[6],-3.37
same,combined optomotor response,[2],1.46
CC#C[C@]1(O)CC[C@H]2[C@@H]3CCC4=CC(=O)CCC4=C3[C@@H](c3ccc(N(C)C)cc3)C[C@@]21C [Mifepristone],1-h baseline activity,[5],-3.83
same,combined optomotor response,[2],8.07
N#Cc1ccc(C(c2ccc(C#N)cc2)n2cncn2)cc1 [Letrozole],excitability,[4],0.318
same,combined optomotor response,[2],-0.923
Cc1ccc(-c2cc(C(F)(F)F)nn2-c2ccc(S(N)(=O)=O)cc2)cc1 [Celecoxib],habituation,[6],-9.16
same,combined optomotor response,[2],0.0816
O=C(O[C@@H]1C[C@@H]2C[C@H]3C[C@H](C1)N2CC3=O)c1c[nH]c2ccccc12 [Dolasetron mesylate],excitability,[4],10.3
same,combined optomotor response,[2],-2.11
CN1CC[C@@H](NC(=O)Nc2ccc(C#N)cc2)C[C@@H]1c1nc2ccccc2[nH]1,habituation,[6],-0.504
same,combined optomotor response,[2],-1.72
CC(C)n1c(/C=C/C(O)CC(O)CC(=O)O)c(-c2ccc(F)cc2)c2ccccc21 (centres undefined) [Fluvastatin sodium],habituation,[6],2.02
same,combined optomotor response,[2],-0.348
CN1CC2c3ccccc3Oc3ccc(Cl)cc3C2C1 (centres undefined) [Asenapine maleate],1-h baseline activity,[5],30.8
same,combined optomotor response,[2],-7.09
CN(C)CC/C=C1/c2ccccc2COc2ccc(CC(=O)O)cc21 [Olopatadine hydrochloride],1-h baseline activity,[5],-0.564
same,habituation,[6],-0.266
same,combined optomotor response,[2],8.84
COc1cc2nc(N3CCN(C(=O)c4ccco4)CC3)nc(N)c2cc1OC [Prazosin hydrochloride],excitability,[4],16.4
O=C(Nc1c(Cl)cncc1Cl)c1ccc(OC(F)F)c(OCC2CC2)c1 [Roflumilast],1-h baseline activity,[5],-15.9
same,combined optomotor response,[2],-6.05
COC(c1ccccc1)(c1ccccc1)[C@H](Oc1nc(C)cc(C)n1)C(=O)O [Ambrisentan],combined optomotor response,[2],0.559
CCOC(=O)[C@H](CCc1ccccc1)N[C@H]1CCc2ccccc2N(CC(=O)O)C1=O [Benazepril hydrochloride],combined optomotor response,[2],5.66
CCN(CC)CCNC(=O)c1c(C)[nH]c(/C=C2\C(=O)Nc3ccc(F)cc32)c1C [Sunitinib malate],combined optomotor response,[2],2.67
Cc1nc(Nc2ncc(C(=O)Nc3c(C)cccc3Cl)s2)cc(N2CCN(CCO)CC2)n1 [Dasatinib],combined optomotor response,[2],-2.04
Cc1cn([C@H]2C=C[C@@H](CO)O2)c(=O)[nH]c1=O [Stavudine],combined optomotor response,[2],7.54
Cc1cccc(CN2CCN(C(c3ccccc3)c3ccc(Cl)cc3)CC2)c1 (centres undefined) [Meclizine dihydrochloride],combined optomotor response,[2],-13.9
Nc1nc(F)nc2c1ncn2[C@@H]1O[C@H](CO)[C@@H](O)[C@@H]1O [Fludarabine],combined optomotor response,[2],-1.67
CC(C)c1ccc2oc3nc(N)c(C(=O)O)cc3c(=O)c2c1 [Amlexanox],combined optomotor response,[2],4.64
CCCCC(=O)N(Cc1ccc(-c2ccccc2-c2nnn[nH]2)cc1)[C@H](C(=O)O)C(C)C [Valsartan],combined optomotor response,[2],7.07
COc1cc2ncnc(Nc3ccc(F)c(Cl)c3)c2cc1OCCCN1CCOCC1 [Iressa],combined optomotor response,[2],5.72
Nc1cccc2c1CN(C1CCC(=O)NC1=O)C2=O (centres undefined) [Lenalidomide],combined optomotor response,[2],1.12
CC(C)c1nc(N(C)S(C)(=O)=O)nc(-c2ccc(F)cc2)c1/C=C/[C@@H](O)C[C@@H](O)CC(=O)O [Rosuvastatin calcium],combined optomotor response,[2],6.26
OCCOCCN1CCN(C2=Nc3ccccc3Sc3ccccc32)CC1 [Quetiapine hemifumarate],combined optomotor response,[2],8.62
CN(C)CCc1c[nH]c2ccc(Cn3cncn3)cc12 [Rizatriptan benzoate],combined optomotor response,[2],6.97
Cc1c(-c2ccc(O)cc2)n(Cc2ccc(OCCN3CCCCCC3)cc2)c2ccc(O)cc12 [Bazedoxifene acetate],combined optomotor response,[2],-0.163
CCOc1nc2cccc(C(=O)O)c2n1Cc1ccc(-c2ccccc2-c2nnn[nH]2)cc1 [Candesartan],combined optomotor response,[2],7.2
CS(=O)(=O)CCNCc1ccc(-c2ccc3ncnc(Nc4ccc(OCc5cccc(F)c5)c(Cl)c4)c3c2)o1 [Lapatinib],combined optomotor response,[2],-2.06
Cc1ccccc1C(=O)Nc1ccc(C(=O)N2CCCC(O)c3cc(Cl)ccc32)c(C)c1 (centres undefined) [Tolvaptan],combined optomotor response,[2],4.13
Nc1nc(NC2CC2)c2ncn([C@H]3C=C[C@@H](CO)C3)c2n1 [Abacavir hemisulfate],combined optomotor response,[2],4.25
CC(=O)S[C@@H]1CC2=CC(=O)CC[C@]2(C)[C@H]2CC[C@@]3(C)[C@@H](CC[C@@]34CCC(=O)O4)[C@H]12 [Spironolactone],combined optomotor response,[2],0.523
CNC(=O)c1ccccc1Sc1ccc2c(/C=C/c3ccccn3)n[nH]c2c1 [Axitinib],combined optomotor response,[2],3.98
NS(=O)(=O)Cc1noc2ccccc12 [Zonisamide],combined optomotor response,[2],7
CCCCCOC(=O)Nc1nc(=O)n([C@@H]2O[C@H](C)[C@@H](O)[C@H]2O)cc1F [Capecitabine],combined optomotor response,[2],4.98
COc1ccc(-c2ccc3cc(C(=O)O)ccc3c2)cc1C12CC3CC(CC(C3)C1)C2 [Adapalene],combined optomotor response,[2],0.129
CC(=O)NC[C@H]1CN(c2ccc(N3CCOCC3)c(F)c2)C(=O)O1 [Linezolid],combined optomotor response,[2],6.27
CCOc1nc2cccc(C(=O)O)c2n1Cc1ccc(-c2ccccc2-c2noc(=O)[nH]2)cc1 [Azilsartan],combined optomotor response,[2],0.518
COc1ccccc1OCCNCC(O)COc1cccc2[nH]c3ccccc3c12 (centres undefined) [Carvedilol],combined optomotor response,[2],-1.8
NC(=O)N1c2ccccc2C=Cc2ccccc21 [Carbamazepine],combined optomotor response,[2],6.15
CC(C)C(=O)Nc1ccc([N+](=O)[O-])c(C(F)(F)F)c1 [Flutamide],combined optomotor response,[2],-12.4
CC/C(=C(\c1ccccc1)c1ccc(OCCN(C)C)cc1)c1ccccc1 [Tamoxifen citrate],combined optomotor response,[2],-10.7
CC(=O)Oc1ccccc1C(=O)O [Aspirin],combined optomotor response,[2],-1.47
CN1CC(=O)N2[C@H](c3ccc4c(c3)OCO4)c3[nH]c4ccccc4c3C[C@@H]2C1=O [Tadalafil],combined optomotor response,[2],-1.2
